Bioassay records deposited in PubChem by The Scripps Research Institute Molecular Screening Center.
TEAD-YAP block: TEAD-YAP interaction inhibition; AID 1259422; inhibition, % at 9.12 µM; HEK-TIYL cells, TEAD-Gal4/YAP UAS-luciferase luminescence; 1.4% of 640,000 active; in the data active means inhibition above about 32%
FBW7 act: activators of human E3 ligase FBW7 | Q969H0 | AlphaScreen FBW7–phospho-cyclin E peptide binding, activator screen | normalized activity (activation), % at 26.1 µM | 0.13% of 650,000 active | AID 1259310; in the data active means normalized activity above about 1.9%;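 further: purified mutant Fbw7 with reduced substrate affinity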
GPR151 activ: activators of human GPR151; activation, % at 11.2 µM; AID 1508602; Q8TDV0; PathHunter beta-arrestin GPR151 cells, luminescence; 1% of 650,000 active; in the data active means activation above about 4.9%
MITF inh: blocks human microphthalmia-associated transcription factor | AID 1259374 | 0.91% of 650,000 active | O75030 | inhibition, % at 2.6 µM | AlphaScreen MITF homodimerization, bead proximity signal; in the data active means inhibition above about 50%
GPR151 conf act: confirmation of human GPR151 activators | shares compounds with GPR151 activ | GPR151 PathHunter beta-arrestin cells, luminescence, 90 min; % of EA-reagent control over plate median | activation, % at 11.2 µM | 6,700 tested, under 10 active;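 active means mean percent activation across replicates above the confirmation screen cutoff of 4.91%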
GPR119 ag: GPR119 activation, counter-screen for GPR151 activators | shares compounds with GPR151 activ | 0.3% of 6,700 active | AID 1508611 | GPR119 PathHunter beta-arrestin cells, luminescence, 90 min; 0 = compound-well median, 100 = enzyme-acceptor control | activation, % at 11.2 µM;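 active means mean percent activation in the counterscreen above 29.09%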;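 further: counterscreen on off-target GPR119 to flag nonselective hits from the GPR151 activator screen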
Target sequence (Q8TDV5 whole entry, looked up): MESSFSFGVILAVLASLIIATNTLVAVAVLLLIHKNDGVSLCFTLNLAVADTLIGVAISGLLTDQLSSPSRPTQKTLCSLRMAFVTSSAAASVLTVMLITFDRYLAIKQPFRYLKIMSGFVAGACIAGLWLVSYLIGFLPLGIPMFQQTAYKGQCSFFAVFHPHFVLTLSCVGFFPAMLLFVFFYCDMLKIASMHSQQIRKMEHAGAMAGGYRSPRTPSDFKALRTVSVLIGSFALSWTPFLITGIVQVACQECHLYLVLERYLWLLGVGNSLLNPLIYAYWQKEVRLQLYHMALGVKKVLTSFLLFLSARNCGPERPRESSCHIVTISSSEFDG
Of the large screens only hits and unclear results are named; the others gave an inactive call (follow-up assays come after a bar, where shown); ! = a repeat was not active. Compounds with a hit are over-represented: about 3.5% of the library has one in this group of screens.

O=C(CCN1C(=O)C2CCCCC2C1=O)NNc1c(F)c(F)cc(F)c1F (configuration not stated)	GPR151 activ 5.4 | GPR151 conf act inactive | GPR119 ag inactive
CCCN(CCC)S(=O)(=O)c1ccc(C(=O)Nc2nc3c(OC)cccc3s2)cc1	GPR151 activ 6.6 | GPR151 conf act inactive | GPR119 ag inactive
COc1ccc(C(C)=O)cc1CSc1nc2ccccc2c(=O)n1CCc1ccc(OC)c(OC)c1	GPR151 activ 6.9 | GPR151 conf act inactive | GPR119 ag inactive
C/C(=N\NC(=O)CCc1ccccc1)c1ccncc1	GPR151 activ 7.2 | GPR151 conf act inactive | GPR119 ag inactive
COc1ccc(CNc2nc3ccccc3n2CCN2CCOCC2)cc1OC	GPR151 activ 10.0 | GPR151 conf act inactive | GPR119 ag inactive
NC(=O)c1cccc(-c2ccnc(Nc3ccc(N4CCOCC4)cc3)n2)c1	none
CCOc1ccc2cc(C#N)c(SCC(=O)NC(C)(C)C)nc2c1	GPR151 activ 7.0 | GPR151 conf act inactive | GPR119 ag inactive
O=C(Nc1nc2c(s1)-c1cccc3cccc-2c13)C1CC1	GPR151 activ 5.0 | GPR151 conf act inactive | GPR119 ag inactive
COc1ccc(-c2cc(NCc3cccc(C(F)(F)F)c3)nc(N)n2)cc1	none
COc1cc(Nc2nc(SCc3ccc(F)cc3)nc3ccccc23)cc(OC)c1	GPR151 activ 5.0 | GPR151 conf act inactive | GPR119 ag inactive
CCOC(=O)c1sc(NC(=O)CSc2nnc(CNC(=O)Cc3ccccc3)n2-c2ccccc2OC)c(C(=O)OCC)c1C	none
CCCN1C(=O)c2ccc(C(=O)Nc3ccccc3I)cc2C1=O	none
C=CCNC(=S)N/N=C(\C)c1ccc2ccccc2c1	none
CCOC(=O)C1(CCCc2ccccc2)CCN(C(=O)c2csnn2)CC1	none
Cc1ccccc1CSc1nn2c(=O)c(C)nnc2s1	GPR151 activ 6.8 | GPR151 conf act inactive | GPR119 ag inactive
COC1C(OC(N)=O)C(O)C(Oc2ccc3c(O)c(NC(=O)c4ccc(O)c(CC=C(C)C)c4)c(=O)oc3c2C)OC1(C)C (configuration not stated)	GPR151 activ 6.6! | GPR151 conf act inactive | GPR119 ag inactive
COc1cccn2c(C(=O)N3CCC3)c(C(F)(F)F)nc12	GPR151 activ 6.2 | GPR151 conf act inactive | GPR119 ag inactive
CCS(=O)(=O)Nc1cc([N+](=O)[O-])ccc1OC	none
CCCn1c(/C=N/Nc2nc3ccccc3[nH]2)nc2ccccc21	none
CCCCOc1ccc2c3c(c(=O)oc2c1)CCC3	none
CCCOC(=O)CN1C(=O)C2C3c4ccccc4C(c4ccccc43)C2C1=O (configuration not stated)	GPR151 activ 5.0 | GPR151 conf act inactive | GPR119 ag inactive
CN1Cc2cccc(Nc3cc(Nc4cccc5c4C(=O)N(C)C5)c(C(F)(F)F)cn3)c2C1=O	none
COc1ccc(S(=O)(=O)N(C)Cc2ccccc2)cc1C	GPR151 activ 11 | GPR151 conf act inactive | GPR119 ag inactive
COc1cccc(C(=O)Nc2cc(=O)n(C)c(=O)n2C)c1	GPR151 activ 10 | GPR151 conf act inactive | GPR119 ag inactive
O=C(CN(Cc1ccccc1)S(=O)(=O)c1ccc(F)cc1)Nc1cccc([N+](=O)[O-])c1	none
Cn1c(=O)c2ncn(CC(=O)Nc3ccc(C(=O)O)cc3)c2n(C)c1=O	GPR151 activ 5.2 | GPR151 conf act inactive | GPR119 ag inactive
COCCNC(=O)c1c(N)n(CCc2ccc(OC)c(OC)c2)c2nc3ccccc3nc12	GPR151 activ 10 | GPR151 conf act inactive | GPR119 ag inactive
Cc1nc2c(c(=O)[nH]1)CCN(Cc1ccc3ncccc3c1)C2	GPR151 activ 6.5 | GPR151 conf act inactive | GPR119 ag inactive
O=c1oc2c3c(ccc2c2c1CCC2)OCN(c1ccc(F)cc1)C3	GPR151 activ 5.1 | GPR151 conf act inactive | GPR119 ag inactive
COc1cc(NC(=O)c2ccc(-c3ccc(C(=O)NC4CC4)cc3)s2)cc(OC)c1OC	TEAD-YAP block 43, GPR151 activ 5.3 | GPR151 conf act inactive | GPR119 ag inactive
COc1ccc(C[C@@H]2NC(=O)[C@H]3CN(C(=O)c4cc(Cl)cc(Cl)c4)CCN3C2=O)cc1	GPR151 activ 7.4 | GPR151 conf act inactive | GPR119 ag inactive
CCCCNC1CCN(c2nc(C)c3cc(C)ccc3n2)CC1	none
Nc1c(Br)cc2c(c1Br)C(=O)c1ccccc1C2=O	none
Cc1ccc(-c2c(N3CC(=O)N(CCc4ccccc4)C(=O)C3)c(=O)c2=O)cc1	GPR151 activ 6.5 | GPR151 conf act inactive | GPR119 ag inactive
